Source: PubChem BioAssay
The source made the active and inactive calls. Unless noted, the rule behind the calls is not given here.

Tests used:
[1] = HepG2 liver cancer cell viability effects, profiling panel, resazurin fluorescence, 24 h, PK04 Diversity Set (AID 1172); details: higher = more signal; note: test concentration not given here
[2] = basal S. cerevisiae growth modulation, no modifier, primary screen, OD600, strain BY4716, 24 h, basal condition (AID 1173); details: OD600, 24 h, higher = more signal, called active from +8 up or from −8 down
[3] = MM1S myeloma cell viability, profiling panel, resazurin fluorescence, basal, 24 h, PK04 Diversity Set (AID 1174); details: higher = more signal, called active from +8 up or from −8 down;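 note: MM1S multiple myeloma cell line; test concentration not given here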
[4] = target: Dihydroorotate dehydrogenase (quinone), mitochondrial (Plasmodium falciparum (isolate 3D7)) (UniProt Q08210); test: PfDHODH enzyme inhibitors, primary screen, biochemical, C-terminal His tag, absorbance 600 nm (AID 1175); details: DCIP absorbance 600 nm, higher = more signal, called active from +8 up or from −8 down;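 note: recombinant parasite enzyme with a five histidine tag at its C terminus; test concentration not given here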
[5] = P. aeruginosa biofilm formation inhibitors, primary screen, strain PAO1, LB-PBS medium, absorbance 600 nm (AID 1176); note: test concentration not given here; details: P. aeruginosa PAO1 growth/biofilm, A600, 12 h; higher = more signal
[6] = S. cerevisiae RM11-1a growth modifiers, primary screen, strain RM11-1a, OD600, basal, 24 h (AID 1177); details: OD600, 24 h, higher = more signal, called active from +8 up or from −8 down;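 note: cultures grown under basal conditions with no added stressor; test concentration not given here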
[7] = E. coli acrAB mutant growth effects, primary screen, E. coli filamentation inducers, strain DRC39, OD650, 24 h (AID 1178); details: higher = more signal, called active from +8 up or from −8 down;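 note: growth measured as culture turbidity by optical density at 650 nm; test concentration not given here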
[8] = E. coli acrAB mutant growth effects, primary screen, E. coli filamentation inducers, strain DRC39, OD650, 48 h (AID 1179);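 note: screen aims at cell division blockers that make cells filament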; details: E. coli DRC39 delta-acrAB growth, higher = more signal, called active from +8 up or from −8 down
[9] = RPMI8226 myeloma cell viability, profiling panel, resazurin fluorescence, basal, 24 h, PK04 Diversity Set (AID 1180); details: higher = more signal;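 note: RPMI8826 multiple myeloma cell line at 5000 cells per well; test concentration not given here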
[10] = target: E3 ubiquitin-protein ligase XIAP (Homo sapiens) (UniProt P98170); test: XIAP binders, primary screen, biophysical, small-molecule microarray, fluorescence 635 nm (AID 1181); details: small-molecule microarray binding, higher = more signal;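 note: score merges 667 nm emission and signal to noise over triplicate slides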
Sequence of E3 ubiquitin-protein ligase XIAP (Homo sapiens) (P98170 whole entry, looked up): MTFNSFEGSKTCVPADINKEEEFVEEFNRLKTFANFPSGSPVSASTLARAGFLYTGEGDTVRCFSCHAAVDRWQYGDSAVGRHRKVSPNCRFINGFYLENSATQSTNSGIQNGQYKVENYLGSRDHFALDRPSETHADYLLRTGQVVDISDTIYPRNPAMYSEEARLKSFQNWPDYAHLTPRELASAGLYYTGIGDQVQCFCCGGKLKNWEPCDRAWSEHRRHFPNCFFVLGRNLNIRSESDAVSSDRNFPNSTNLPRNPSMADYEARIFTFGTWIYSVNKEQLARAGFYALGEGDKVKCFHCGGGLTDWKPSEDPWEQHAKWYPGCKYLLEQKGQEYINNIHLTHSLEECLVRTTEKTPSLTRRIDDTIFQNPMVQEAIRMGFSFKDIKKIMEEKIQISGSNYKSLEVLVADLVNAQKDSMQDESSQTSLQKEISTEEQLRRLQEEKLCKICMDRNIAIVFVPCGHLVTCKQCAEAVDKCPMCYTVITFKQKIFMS

Sequence of Dihydroorotate dehydrogenase (quinone), mitochondrial (Plasmodium falciparum (isolate 3D7)) (Q08210 whole entry, looked up): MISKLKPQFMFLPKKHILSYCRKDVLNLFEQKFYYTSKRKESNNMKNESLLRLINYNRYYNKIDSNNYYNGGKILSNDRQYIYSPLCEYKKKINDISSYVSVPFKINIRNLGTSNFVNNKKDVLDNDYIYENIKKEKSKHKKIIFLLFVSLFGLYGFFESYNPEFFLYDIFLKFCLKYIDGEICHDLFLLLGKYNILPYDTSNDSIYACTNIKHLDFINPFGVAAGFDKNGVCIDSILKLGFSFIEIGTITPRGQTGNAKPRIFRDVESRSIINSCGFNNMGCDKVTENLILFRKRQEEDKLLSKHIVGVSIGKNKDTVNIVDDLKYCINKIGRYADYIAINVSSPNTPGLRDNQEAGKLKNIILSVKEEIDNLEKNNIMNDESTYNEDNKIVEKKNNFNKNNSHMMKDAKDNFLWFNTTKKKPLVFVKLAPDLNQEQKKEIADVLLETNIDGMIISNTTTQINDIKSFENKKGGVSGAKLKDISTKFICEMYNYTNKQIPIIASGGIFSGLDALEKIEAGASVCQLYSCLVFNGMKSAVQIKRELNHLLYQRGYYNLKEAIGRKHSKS

## COCCOC(=O)N1C(=O)[C@@]2(c3cc(C#CC4(O)CCCCCC4)ccc31)[C@H](C(N)=O)[C@H]1C(=O)O[C@H](c3ccccc3)[C@H](c3ccccc3)N1[C@@H]2c1ccc(OCCO)cc1
[1]
  z-score: -0.905
[2]
  z-score: 0.842 (inactive)
[3]
  z-score: -3.72 (inactive)
[4]
  composite z-score: 0.42 (inactive)
[5]
  z-score: 2.53 (inactive)
[6]
  z-score: 2.58 (inactive)
[7]
  z-score: 0.141 (inactive)
[8]
  z-score: 0.282 (inactive)
[9]
  z-score: -3.3
[10]
  composite z-score: 0.128

## CCCC=C(CCC)[C@@H](NC(=O)c1ccc(C(=O)OC)cc1)c1ccc(C(=O)OC)cc1
[1]
  z-score: -0.179
[2]
  z-score: 1.24 (inactive)
[3]
  z-score: -0.64 (inactive)
[4]
  composite z-score: 0.138 (inactive)
[5]
  z-score: 1.1 (inactive)
[6]
  z-score: 1.55 (inactive)
[7]
  z-score: -1.1 (inactive)
[8]
  z-score: -0.486 (inactive)
[9]
  z-score: -0.358
[10]
  composite z-score: 0.0627

## O=C1O[C@H](c2ccccc2)[C@H](c2ccccc2)N2[C@H]1[C@@H](C(=O)O)[C@]1(C(=O)Nc3ccccc31)[C@H]2c1ccc(OCCO)cc1
[1]
  z-score: 0.0019
[2]
  z-score: -0.302 (inactive)
[3]
  z-score: -0.0917 (inactive)
[4]
  composite z-score: -0.652 (inactive)
[5]
  z-score: 0.0485 (inactive)
[6]
  z-score: -0.785 (inactive)
[7]
  z-score: -0.545 (inactive)
[8]
  z-score: -0.858 (inactive)
[9]
  z-score: 1.16
[10]
  composite z-score: 0.18

## CN1C(=O)C2C(C1=O)C1C=C(CCCO)C2C(C2CC2)N1C (stereo not given)
[1]
  z-score: -1.15
[2]
  z-score: 0.275 (inactive)
[3]
  z-score: -0.228 (inactive)
[4]
  composite z-score: -2.87 (inactive)
[5]
  z-score: -0.214 (inactive)
[6]
  z-score: -0.593 (inactive)
[7]
  z-score: 0.796 (inactive)
[8]
  z-score: 1.44 (inactive)
[9]
  z-score: -0.965
[10]
  composite z-score: 0.333

## CC[C@@H](O[Si](C#C[Si](C(C)C)(C(C)C)C(C)C)(C(C)C)C(C)C)c1cn([C@H](CO)Cc2ccccc2)nn1
[1]
  z-score: 1.03
[2]
  z-score: 1.79 (inactive)
[3]
  z-score: 0.604 (inactive)
[4]
  composite z-score: -0.572 (inactive)
[5]
  z-score: 0.183 (inactive)
[6]
  z-score: 0.959 (inactive)
[7]
  z-score: -0.316 (inactive)
[8]
  z-score: 0.413 (inactive)
[9]
  z-score: 1.24
[10]
  composite z-score: -0.207

## C=C(C(=O)CC[C@@H](OC(=O)c1cccnc1)c1cccc(OCCO)c1)C(C)C
[1]
  z-score: 0.38
[2]
  z-score: -0.58 (inactive)
[3]
  z-score: -0.667 (inactive)
[4]
  composite z-score: -1.33 (inactive)
[5]
  z-score: 0.33 (inactive)
[6]
  z-score: -1.3 (inactive)
[7]
  z-score: 0.863 (inactive)
[8]
  z-score: 0.816 (inactive)
[9]
  z-score: -1.34
[10]
  composite z-score: 0.127

## CC1(C)OB(/C=C\CC(OC(=O)c2ccncc2)c2ccccc2)OC1(C)C (stereo not given)
[1]
  z-score: -0.159
[2]
  z-score: -1.17 (inactive)
[3]
  z-score: 0.217 (inactive)
[4]
  composite z-score: -0.413 (inactive)
[5]
  z-score: -0.159 (inactive)
[6]
  z-score: -0.786 (inactive)
[7]
  z-score: 0.0147 (inactive)
[8]
  z-score: -0.465 (inactive)
[9]
  z-score: 0.143
[10]
  composite z-score: 0.0487

## COc1ccc([Si](C)(C)[C@H]2[C@H](CC(=O)N(CCO)Cc3ccccc3)O[C@@]3(C(=O)N(c4ccccc4)c4ccccc43)[C@@H]2C)cc1
[1]
  z-score: -4.7
[2]
  z-score: 0.148 (inactive)
[3]
  z-score: -8.42 (active)
[4]
  composite z-score: 0.531 (inactive)
[5]
  z-score: 0.838 (inactive)
[6]
  z-score: 0.29 (inactive)
[7]
  z-score: 0.997 (inactive)
[8]
  z-score: -0.0322 (inactive)
[9]
  z-score: -6.25
[10]
  composite z-score: 0.226

## CCOC(=O)C1=CC[C@@H](c2ccccc2)N(S(=O)(=O)c2ccc(C)cc2)[C@@H]1C#N
[1]
  z-score: 0.794
[2]
  z-score: -1.95 (inactive)
[3]
  z-score: -1.43 (inactive)
[4]
  composite z-score: -1.21 (inactive)
[5]
  z-score: -0.088 (inactive)
[6]
  z-score: 0.455 (inactive)
[7]
  z-score: -0.337 (inactive)
[8]
  z-score: 0.831 (inactive)
[9]
  z-score: -1.57
[10]
  composite z-score: -0.207

## CCOC(=O)C[C@H]1[C@H](OC(=O)c2cc3ccccc3oc2=O)[C@@H](NC(=O)c2ccc(-c3ccccc3)cc2)c2cc(OCCCO)ccc2N1C(=O)Cc1ccc(OC)cc1
[1]
  z-score: 0.288
[2]
  z-score: 0.0392 (inactive)
[3]
  z-score: -0.346 (inactive)
[4]
  composite z-score: -0.487 (inactive)
[5]
  z-score: 0.285 (inactive)
[6]
  z-score: -0.0775 (inactive)
[7]
  z-score: -0.225 (inactive)
[8]
  z-score: -0.618 (inactive)
[9]
  z-score: -0.0232
[10]
  composite z-score: -0.338

## CC(C)(C)OC(=O)CC[C@]1(C(N)=O)N=C(c2ccc(OCCCO)cc2)O[C@H]1c1ccccc1N=[N+]=[N-]
[1]
  z-score: 0.551
[2]
  z-score: 0.0323 (inactive)
[3]
  z-score: -0.446 (inactive)
[4]
  composite z-score: 0.982 (inactive)
[5]
  z-score: -0.0279 (inactive)
[6]
  z-score: 0.979 (inactive)
[7]
  z-score: 0.0489 (inactive)
[8]
  z-score: 1.12 (inactive)
[9]
  z-score: 0.596
[10]
  composite z-score: 0.333

## C=CCC(OC(C)=O)[C@@H]1[C@@H](N(Cc2cccc3ccccc23)C(=O)c2ccc(C)cc2)c2cc(OCCCO)ccc2N1C(=O)Cc1ccc2ccccc2c1 (stereo not given in full)
[1]
  z-score: 0.0546
[2]
  z-score: -1.34 (inactive)
[3]
  z-score: 0.802 (inactive)
[4]
  composite z-score: -2.08 (inactive)
[5]
  z-score: 0.0642 (inactive)
[6]
  z-score: -1.31 (inactive)
[7]
  z-score: 0.72 (inactive)
[8]
  z-score: 1.28 (inactive)
[9]
  z-score: 0.608
[10]
  composite z-score: 0.0264

## C=CCNC(=O)[C@H]1[C@@H]2C(=O)O[C@@H](c3ccccc3)[C@@H](c3ccccc3)N2[C@@H](c2ccc(O)cc2)[C@]12C(=O)N(C(=O)OCCOC)c1ccc(C#Cc3ccc(OC)cc3)cc12
[1]
  z-score: 0.267
[2]
  z-score: 0.469 (inactive)
[3]
  z-score: -0.466 (inactive)
[4]
  composite z-score: -0.208 (inactive)
[5]
  z-score: 0.485 (inactive)
[6]
  z-score: 0.539 (inactive)
[7]
  z-score: -1.2 (inactive)
[8]
  z-score: -0.844 (inactive)
[9]
  z-score: -0.772
[10]
  composite z-score: -0.0427

## COC(=O)[C@@]1(Cc2ccc(F)cc2)[C@@H]2C(=CC(=O)[C@H]2CC(=O)C(=O)N2CCCC2)CN1C(=O)c1ccccc1
[1]
  z-score: -1.96
[2]
  z-score: 0.336 (inactive)
[3]
  z-score: -2.67 (inactive)
[4]
  composite z-score: -3.95 (inactive)
[5]
  z-score: 2.55 (inactive)
[6]
  z-score: 0.381 (inactive)
[7]
  z-score: 0.132 (inactive)
[8]
  z-score: -0.363 (inactive)
[9]
  z-score: -5.25
[10]
  composite z-score: -0.0391

## O=C(O)C1=CC[C@H]2C(=O)N(c3ccccc3)C(=O)[C@@H]12
[1]
  z-score: -0.0581
[2]
  z-score: 1.53 (inactive)
[3]
  z-score: -0.849 (inactive)
[4]
  composite z-score: 0.609 (inactive)
[5]
  z-score: 0.477 (inactive)
[6]
  z-score: 1.6 (inactive)
[7]
  z-score: -0.897 (inactive)
[8]
  z-score: -0.453 (inactive)
[9]
  z-score: -1.24
[10]
  composite z-score: 0.997

## CN(C)C(=O)[C@]1(CCS(=O)(=O)c2ccccc2)N=C(c2ccc(OCCCO)cc2)O[C@@H]1c1ccccc1CN=[N+]=[N-]
[1]
  z-score: 1.46
[2]
  z-score: 0.705 (inactive)
[3]
  z-score: 0.273 (inactive)
[4]
  composite z-score: 0.37 (inactive)
[5]
  z-score: 0.743 (inactive)
[6]
  z-score: 0.3 (inactive)
[7]
  z-score: 0.293 (inactive)
[8]
  z-score: -0.373 (inactive)
[9]
  z-score: -0.0461
[10]
  composite z-score: 0.558

## COCCOC(=O)N1C(=O)[C@@]2(c3cc(C#CCC(C(=O)OC)C(=O)OC)ccc31)[C@H](C(=O)N1CCc3cc(OC)c(OC)cc3C1)[C@H]1C(=O)O[C@H](c3ccccc3)[C@H](c3ccccc3)N1[C@@H]2c1ccccc1OCCO
[1]
  z-score: 1.11
[2]
  z-score: 1.48 (inactive)
[3]
  z-score: 0.328 (inactive)
[4]
  composite z-score: -1.23 (inactive)
[5]
  z-score: 1.68 (inactive)
[6]
  z-score: 1.3 (inactive)
[7]
  z-score: 0.414 (inactive)
[8]
  z-score: -0.186 (inactive)
[9]
  z-score: 0.637
[10]
  composite z-score: -0.226

## C=CC[C@H](O)c1ccc(O)c2ccccc12
[1]
  z-score: -0.129
[2]
  z-score: -15.1 (active)
[3]
  z-score: -1.42 (inactive)
[4]
  composite z-score: -1.86 (inactive)
[5]
  z-score: 0.614 (inactive)
[6]
  z-score: 0.891 (inactive)
[7]
  z-score: 0.682 (inactive)
[8]
  z-score: 0.419 (inactive)
[9]
  z-score: -1.05
[10]
  composite z-score: -0.113
